The list is not random: actives were taken first. Their share in the collection is about 28%.
CYP2C19 inhib = human CYP2C19 inhibition | 96,000 tested, 21% active | AID 778 | inhibition, % at 5 µM | CYP2C19 Supersomes, luciferin-H EGE luminescence, 30 min | P33261;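 active = CYP2C19 inhibition above a set limit at 5 µM in the primary screen, cut at about 50% in these data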
Mac1 fbg inh = inhibitors of human CD11b/CD18 binding to fibrinogen. inhibition, % at 10 µM. P05107+P11215. K562 CD11b/CD18 adhesion to fibrinogen, ATPlite luminescence; Mn2+ added to activate the integrin. 93,000 tested, 0.54% active;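 active = primary inhibition of 50% or more at 10 µM, then 40% or more on retest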
CYP2C19 act = increases human CYP2C19 enzyme activity | recombinant CYP2C19, luciferin-H EGE luminescence; active compounds read high; 0 = fully inhibited enzyme, 1 = untreated enzyme | activation factor at 5 µM | 96,000 tested, under 10 active;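 active = activation factor of at least 2 at 5 µM in the primary screen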
CYP2C9 inhib = human CYP2C9 inhibition; P11712; CYP2C9 Supersomes, luciferin-H conversion, luminescence; inhibition, % at 5 µM; 96,000 tested, 20% active; AID 777;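 active = blocking of liver enzyme CYP2C9 beyond about 50% at 5 µM, limit read from the data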
Target sequence (P11712 whole entry, looked up): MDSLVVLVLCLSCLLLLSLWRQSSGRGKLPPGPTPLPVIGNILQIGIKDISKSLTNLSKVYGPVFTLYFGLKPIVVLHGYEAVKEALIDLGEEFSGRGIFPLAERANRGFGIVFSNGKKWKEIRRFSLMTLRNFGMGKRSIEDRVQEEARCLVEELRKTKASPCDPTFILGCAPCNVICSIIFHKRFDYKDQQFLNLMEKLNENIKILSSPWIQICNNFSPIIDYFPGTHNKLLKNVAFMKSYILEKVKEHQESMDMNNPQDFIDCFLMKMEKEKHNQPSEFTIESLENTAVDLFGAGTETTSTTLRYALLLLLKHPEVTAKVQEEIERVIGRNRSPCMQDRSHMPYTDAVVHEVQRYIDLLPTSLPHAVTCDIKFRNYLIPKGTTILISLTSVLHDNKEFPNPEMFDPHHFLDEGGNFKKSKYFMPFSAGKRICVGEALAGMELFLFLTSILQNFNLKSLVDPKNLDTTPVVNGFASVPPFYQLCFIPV
Mac1 fbg enh = enhancers of human CD11b/CD18 binding to fibrinogen; activation, % at 10 µM; 93,000 tested, 0.07% active; K562 CD11b/CD18 adhesion to fibrinogen, ATPlite luminescence; AID 1499;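 active = 10 µM primary screen giving 50% or more activity, confirmed by 40% or more on retest at that dose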
CYP2C9 act = CYP2C9 (human) activation | P11712 | recombinant CYP2C9, luciferin-H conversion, luminescence; active compounds read high; factor 1 = untreated enzyme, 0 = blocked | activation factor at 5 µM | 96,000 tested, 1.4% active | AID 1024;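 active = activation factor of 2 or more for CYP2C9 at a 5 µM dose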
Large screens that a line does not name were inactive.

CC(C)(C)n1nc2c(c1NC(=O)c1cccc(C(F)(F)F)c1)CS(=O)C2 (stereo not drawn)	none
CCOC(=O)Nc1c(C(=O)OC)[nH]c2cccc(OC)c12	none
CC(C)c1cc(CN2CCN(CCC#N)CC2)cc(C(C)C)c1O	none (no result: Mac1 fbg inh, Mac1 fbg enh)
COc1cc(C2/C(=C(/O)c3ccc(OCC(C)C)cc3)C(=O)C(=O)N2CCN(C)C)ccc1O (stereo not drawn)	CYP2C19 inhib 68
Cc1ccc(NC(=O)CCC(=O)NNC(=O)c2cccc([N+](=O)[O-])c2)cc1C	none
O=C(NNC(=O)c1sccc1-n1cccc1)c1ccc(Cl)cc1	CYP2C9 act 2.7
O=S(=O)(c1ccccc1)N1CCC(n2nnc3cc(F)ccc32)CC1	none
COc1ccc2[nH]cc(C(=O)CN3CCCC(C)C3)c2c1 (stereo not drawn)	none (no result: Mac1 fbg inh, Mac1 fbg enh)
O=C(CN1CCN(c2ccc(O)cc2)CC1)NC(=O)NCc1ccco1	none (no result: CYP2C19 inhib, CYP2C19 act, CYP2C9 inhib, CYP2C9 act)
O=C(O)CNCC1COc2ccccc2O1 (stereo not drawn)	none
COC(=O)c1cc(S(=O)(=O)n2nc(C)c(Br)c2C)c(Cl)cc1Cl	CYP2C19 inhib 73
Oc1cccc(C(=S)N2CCN(Cc3ccccc3)CC2)c1	CYP2C19 inhib 100, CYP2C9 inhib 68
c1coc(-c2nnc3sc(Cc4cccs4)nn23)c1	CYP2C19 inhib 69, CYP2C9 inhib 55
O=C(CN(c1ccc(Cl)c(C(F)(F)F)c1)S(=O)(=O)c1ccccc1)N/N=C/c1cccc2c1OCCO2	CYP2C9 inhib 59.8
OCCn1c(SCCOc2ccccc2)nc2ccccc21	CYP2C19 inhib 75.1
COc1cc(C2N(c3ccccc3)CCN2c2ccccc2)cc(OC)c1OC	CYP2C19 inhib 75
COc1ccc(OCC(=O)Nc2nc3ccccc3[nH]2)cc1	none
COc1ccc(S(=O)(=O)NCCc2csc(C)n2)cc1C	CYP2C19 inhib 74
COc1cccc(N(C(=O)c2ccco2)C(C(=O)NC2CCCC2)c2cccnc2)c1 (stereo not drawn)	CYP2C19 inhib 67, CYP2C9 inhib 65
S=c1[nH]nc(Cc2sc(-c3ccccc3)nc2-c2ccccc2)o1	CYP2C9 inhib 64
COc1cc(S(=O)(=O)Nc2ncccc2C)c(OC)cc1Cl	CYP2C19 inhib 91
COc1ccc(CCNC(=O)CSc2ccc(-c3ccccc3)nn2)cc1	none (no result: CYP2C19 inhib, CYP2C19 act, CYP2C9 inhib, CYP2C9 act)
O=C(Cn1cnc2ccccc21)NC(c1ccccc1)c1ccccc1	none (no result: Mac1 fbg inh, Mac1 fbg enh)
CCC(=O)NC(c1ccccc1)c1nc2ccccc2[nH]1 (stereo not drawn)	none
CCOCCCn1c(SCC(=O)NCc2ccco2)nc2c(sc3ccccc32)c1=O	Mac1 fbg inh 56.0, CYP2C9 inhib 65.5
COc1ccc(C(N)=O)cc1N	none
Cc1ccc(NC(=O)c2cccc3c2-c2ccccc2C3=O)cc1C	CYP2C19 inhib 84, CYP2C9 inhib 68
CN(Cc1ccccc1)S(=O)(=O)c1ccc(NC(=S)NC(=O)C2CCCC2)cc1	none (no result: Mac1 fbg inh, Mac1 fbg enh)
Oc1ccccc1C1=Nc2nc3ccccc3n2C(c2ccccc2)C1 (stereo not drawn)	CYP2C19 inhib 92, CYP2C9 inhib 99
Cc1c(Cc2ccc3c(c2)OCO3)sc(NC(=O)C(C)(C)C)c1C#N	none
C/C(N)=C(/C#N)C(=O)COC(=O)COc1ccc(Cl)cc1	none
CCn1c(SCC(=O)OC2CCCCC2)nc2ccccc2c1=O	CYP2C19 inhib 87, CYP2C9 inhib 77
O=C(Cn1nc(-c2ccccc2)ccc1=O)NCc1ccc2c(c1)OCO2	none
Cc1cccc(Nc2nc(N3CCCC3)nc(N3CCCC3)n2)c1	none
COc1ccccc1-c1noc(CCC(=O)Nc2ccccc2Cl)n1	CYP2C19 inhib 79
O=C(CSc1ncnc2c(-c3ccc(Cl)cc3)nsc12)c1ccccc1	none
CCOc1cccc(OCCCCN2CCOCC2)c1	none
CCOc1ccccc1CNc1nc2nc3c(c(=O)n2[nH]1)CCC3	none
CC1CC(=O)N(Cc2ccccc2)c2ccccc2N1C=O (stereo not drawn)	none
O=C1CCN2C=Nc3cccc4ccc1c2c34	none
CCOC(=O)CSc1nnc(-c2cccc(Cl)c2)n1CC	CYP2C19 inhib 52.4
CC1(C)Cc2ccccc2C(=O)N1	none
CCC1Oc2ccccc2N(CC(=O)NCCCN2CCCCC2C)C1=O (stereo not drawn)	none (no result: Mac1 fbg inh, Mac1 fbg enh)
CSC(=NC1CCCCC1)NS(=O)(=O)c1ccccc1	CYP2C19 inhib 80
Cc1ccc(C(=O)N(CC(=O)NC2CCCC2)Cc2cccs2)s1	CYP2C19 inhib 74, CYP2C9 inhib 88
Nc1c(-c2ccccc2)c(CSc2nc3ccccc3[nH]2)nn1-c1ccc(C(=O)O)cc1	none (no result: CYP2C19 inhib, CYP2C19 act, CYP2C9 inhib, CYP2C9 act)
O=C(c1csc2c1CCCCC2)N1CCN(c2ncccn2)CC1	CYP2C19 inhib 88, CYP2C9 inhib 89
CC1CCC(C(C)C)C(OC(=O)COC(=O)c2ccc(N)cc2)C1 (stereo not drawn)	none (no result: CYP2C19 inhib, CYP2C19 act, CYP2C9 inhib, CYP2C9 act)
N#Cc1nc(-c2cccc(Cl)c2)oc1NCc1cccnc1	CYP2C19 inhib 95, CYP2C9 inhib 94
O=C1CCCN1CC(CN1CCOCC1)Sc1nc2ccccc2c(=O)n1-c1ccccc1 (stereo not drawn)	CYP2C19 inhib 88, CYP2C9 inhib 93
COn1c(SCc2cccnc2)nc2ccccc2c1=O	none
COc1ccc(C(C(=O)NC(C)(C)C)N(CC2CCCO2)C(=O)CCC(=O)Nc2cc(C)on2)cc1 (stereo not drawn)	CYP2C19 inhib 51.1, CYP2C9 inhib 83.5
COc1ccc(C2CC(c3cc(OC)ccc3OC)n3nnnc3N2)cc1 (stereo not drawn)	CYP2C19 inhib 97.7, CYP2C9 inhib 78.3 (no result: Mac1 fbg inh, Mac1 fbg enh)
CCCCOc1ccc(CNn2c(C)nc3ccccc3c2=O)cc1	CYP2C19 inhib 91, CYP2C9 inhib 67 (no result: Mac1 fbg inh, Mac1 fbg enh)
S=c1[nH]nc(-c2ccc(Br)o2)n1Cc1ccccc1	CYP2C19 inhib 60.9, CYP2C9 inhib 60.4
CCCCCCCOc1ccc(OC(=O)c2ccncc2)cc1	none
Cc1cc(C(F)(F)F)n(-c2nc(C(=O)N/N=C/c3ccc(F)cc3)cs2)n1	CYP2C9 inhib 55 (no result: Mac1 fbg inh, Mac1 fbg enh)
O=C(COC(=O)c1cccnc1Cl)c1ccc(Cl)cc1Cl	CYP2C19 inhib 66, CYP2C9 act 2.5 (no result: Mac1 fbg inh, Mac1 fbg enh)
O=C1CCc2cc(S(=O)(=O)NC(Cc3ccccc3)C(=O)NCCC3=CCCCC3)ccc2N1 (stereo not drawn)	CYP2C19 inhib 68, CYP2C9 inhib 61
Nc1nc(NCc2ccccc2)nc(Nc2ccc(F)cc2)c1[N+](=O)[O-]	none
Cc1ccc2nc(-c3ccc(NC(=O)CN4C(=O)NC(C)(c5ccc(OC(F)F)cc5)C4=O)cc3)sc2c1 (stereo not drawn)	none (no result: CYP2C19 inhib, CYP2C19 act, CYP2C9 inhib, CYP2C9 act)
Cc1c(NC(=O)NCCN2C(=O)C3C4C=CC(C4)C3C2=O)c(=O)n(-c2ccccc2)n1C (stereo not drawn)	none
COc1cc(C(=O)Nc2cccc(-c3nncn3C)c2)cc(OC)c1OC	none
CCOC(=O)Cc1csc(NC(=O)C2CCCN(S(=O)(=O)c3cnc[nH]3)C2)n1 (stereo not drawn)	none
COc1ccc(S(=O)(=O)N2CCCC2C(=O)NCc2cccs2)cc1 (stereo not drawn)	CYP2C19 inhib 68, CYP2C9 act 3.1
